According to PubChem BioAssay:
Measured potencies and affinities stand elsewhere. Active and inactive are the calls of the source. No cut-off is given here; in the data, nearly all actives have IC50 up to about 0.91 µM.

These compounds were tested against Calcium-dependent protein kinase 4 (Plasmodium falciparum (isolate 3D7)) (UniProt Q8IBS5) (assay: PfCDPK4 kinase inhibitors, biochemical, TCAMS library (AID 1159588)). Conditions: recombinant PfCDPK4, Kinase-Glo ATP depletion luminescence.
Calcium-dependent protein kinase 4 (Plasmodium falciparum (isolate 3D7)), sequence (Q8IBS5 whole entry, looked up): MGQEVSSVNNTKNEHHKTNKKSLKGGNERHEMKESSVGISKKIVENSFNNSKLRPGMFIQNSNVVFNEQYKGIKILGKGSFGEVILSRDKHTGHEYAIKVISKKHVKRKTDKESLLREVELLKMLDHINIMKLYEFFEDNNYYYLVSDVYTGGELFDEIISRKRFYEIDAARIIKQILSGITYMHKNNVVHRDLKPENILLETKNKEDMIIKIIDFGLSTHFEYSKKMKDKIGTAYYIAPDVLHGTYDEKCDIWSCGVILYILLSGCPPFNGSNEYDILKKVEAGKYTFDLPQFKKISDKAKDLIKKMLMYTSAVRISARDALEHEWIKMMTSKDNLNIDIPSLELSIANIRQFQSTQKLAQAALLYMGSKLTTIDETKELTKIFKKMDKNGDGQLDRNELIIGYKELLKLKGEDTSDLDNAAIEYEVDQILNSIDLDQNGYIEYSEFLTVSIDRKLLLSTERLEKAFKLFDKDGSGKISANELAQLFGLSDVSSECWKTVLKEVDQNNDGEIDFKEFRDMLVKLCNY

outcome, inactive:
CCC(C(=O)Nc1cc(=O)[nH]c2nc(-c3ccco3)nn12)c1ccccc1 (stereo not given)
O=C(Nc1ccc(-c2csc(-c3nc4ccccc4[nH]3)c2)cc1)Nc1ccc(Cl)c(Cl)c1
O=C(Nc1ccc(C(=O)N2CCN(CCN3CCN(c4cccc(C(F)(F)F)c4)CC3)CC2)cc1)c1ccc(C(F)(F)F)cc1
COc1ccc(CNC2CCN(C)CC2)cc1-c1ccc(S(=O)(=O)NCc2ccccc2)c(F)c1
CCCCN(Cc1cc(Cl)c(OCC)c(OC)c1)c1ccc(C(O)(C(F)(F)F)C(F)(F)F)cc1
O=C(NCCCCN1CCN(c2cccc3ccccc23)CC1)c1ccc(NC(=O)c2ccc(Cl)cc2)cc1
CCOc1ccccc1[C@H]1[C@H](C(=O)C(C)(C)C)N2c3ccc(Br)cc3C=CC2C12C(=O)c1ccccc1C2=O (stereo not given in full)
Cc1nnsc1C(=O)Nc1cccc(-c2ccc(-c3nc4ccc(F)cc4[nH]3)s2)c1
O=C1C2=C(Nc3ccccc3SC2c2cccs2)c2ccccc21 (stereo not given)
COc1ccc(CCNCCCCCCNCCc2ccc(Cl)cc2)c(Cl)c1OC
C=CCc1cccc(C)c1OCCCON1C(N)=NC(N)=NC1(C)C
COc1ccccc1N(C)CCNc1cc(C)nc(Nc2ccccc2)n1
CN1CCN(C(C(=O)NCc2cc(Cl)cc(Cl)c2)c2ccccc2-c2ccsc2)CC1 (stereo not given)
CNCCNCc1cccc(-c2ccc(-c3nc4c(C)cccc4[nH]3)s2)c1
Cc1ccc(C(C#N)c2ccc3c(C(F)(F)F)cc(C(F)(F)F)nc3n2)cc1 (stereo not given)
O=C(/C=C/c1ccc(Cl)c(Cl)c1)N1CCN(C(=O)Nc2ccc(C(F)(F)F)cc2)CC1
CC(Cl)=CCc1c(C)[nH]c2c(ccc3ccccc32)c1=O
O=C(Nc1cccc(CN2CCCN(Cc3ncc[nH]3)CC2)c1)c1cc2ccccc2s1
CC(C)c1ccc2c(c1)c(SC(C)(C)C)c(CC(C)(C)C#N)n2Cc1ccc(Cl)cc1
COc1cc2nc(N3CCN(c4nc(N)c5cc(OC)c(OC)cc5n4)CC3)nc(N)c2cc1OC
COc1cc(NC(=O)c2cccs2)c(OC)cc1NC(=O)Nc1cccc(Cl)c1
COc1ccc2nccc([C@@H](O)CN3CCC(NC(=O)C(c4cc5ccccc5o4)N4CCN(c5ccccc5)CC4)CC3)c2c1 (stereo not given in full)
CCN(CC)CCN(Cc1ccc(-c2ccc(Cl)cc2)cc1)C(=O)Cn1cc(CN(C)C)c(=O)nc1SCc1ccc(F)cc1
Cc1[nH]c(C)c(-c2ccc(OCc3ccccc3)cc2)c(=O)c1Br
CSc1sc(NC(=O)Nc2cccc(C(F)(F)F)c2)cc1C#N
Cc1ccc(S(=O)(=O)NC2CCN(c3ccnc4cc(Cl)ccc34)C2)cc1 (stereo not given)
COc1ccc2nccc([C@@H](O)CN3CC[C@H](NCc4ccc5c(n4)NC(=O)CS5)[C@H](F)C3)c2c1
COC(=O)c1ccc(OCC(O)CO)cc1O (stereo not given)
COC(=O)c1cc(/C(C)=N/Nc2nc3ccccc3[nH]2)ccc1O
Cc1[nH]c(C)c(-c2ccc(OCCCc3ccccn3)cc2)c(=O)c1Br
Cc1ccc(NC(=O)c2ccc3ncccc3c2)cc1OC1CCN(C(C)C)C1 (stereo not given)
CCN(CC1CCN(CC2(O)CCOCC2)CC1)c1cc(C)nc(Nc2ccc(Cl)cc2)n1
CC(C)c1ccc(NC(=S)NN=Cc2ccccn2)cc1
Fc1ccccc1CNc1ncc(-c2ccsc2)c(-c2nccs2)n1
Cc1nc(N)nc(N)c1Oc1cccc(Cl)c1
Cc1cnc(-c2cccc(C(=O)NC3CCC(CCN4CCc5ccc(C#N)cc5CC4)CC3)c2)[nH]1 (stereo not given)
CC1(C)CCNc2cc(NC(=O)c3ccc(-c4ncccc4C(F)(F)F)cc3)ccc21
COc1ccc(NC(=O)[C@H](Cc2ccccc2)Nc2cc(C)nc(NCCc3cccnc3)n2)cc1
O=C1SC(=Cc2ccc(O)c(O)c2)C(=O)N1c1ccccc1
O=C(CCCCCNC(=O)c1ccc(O)c(-c2ccc(Cl)c(Cl)c2)c1)NC1CCCCCC1
